The source of these data is PubChem BioAssay (Tox21).

Results filed as inconclusive are left out. Entries that show only a call come without a potency. Unmarked numbers belong to inactive results. Activity calls are given as the source filed them. The call rests on the fitted dose curve; in most records, active means well fitted curve in the direction sought with a large enough effect in the repeat runs; inconclusive means weak or mixed curves; inactive means no such curve, though single readings can be large; an effect the other way counts as inactive or inconclusive.

A short description of one test: qHTS assay to identify small molecule agonists of the RXR signaling pathway - cell viability counter screen (AID 1159529). Further: nearly all actives have a fitted effect of over 50% in size. Further: potency means the concentration at half of the fitted maximal effect.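 On activity change, negative = cytotoxicity: HEK 293T cells carrying an RXR-alpha UAS beta-lactamase reporter.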 Conditions: RXR-alpha-bla HEK293T viability, CellTiter-Glo, 16 h; series mostly up to 76.8 µM. The essentials: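 Same-well viability check after the LiveBLAzer FRET read: CellTiter-Glo added, luminescence measured after 30 min at room temperature. Reporter HEK 293T cells had been treated with compounds for 16 hr following a 5 hr preincubation.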
On the technique in general: In qHTS, concentration-response curves come from the screen itself.
Regarding `CN(C)C(=O)NC1(c2ccccc2)CCN(CC[C@@]2(c3ccc(F)c(F)c3)CN(C(=O)c3ccccc3)CCO2)CC1`, the Potency is 45.5 µM (active).
In the case of `O=C(O)C1(C(=O)O)CCC1.[NH2-].[NH2-].[Pt+2]`, the Potency result was “inactive”.
In the case of `CC/C=C\CCOC(=O)CC`, the Potency result was “inactive”.
In the case of `C=C(C)C(=O)OCCO`, the Potency result was “inactive”.
With `CCOc1ccc(O)cc1`, the Potency entry is “inactive”.
On the same count and under the same terms, to `Cn1c(=O)cc(Oc2ccc(F)cc2F)c2cnc(NCC(C)(C)O)nc21` belongs “inactive”; to `CCOc1ccc(N=Nc2ccc(/C=C/c3ccc(N=Nc4ccc(OCC)cc4)cc3S(=O)(=O)O)c(S(=O)(=O)O)c2)cc1`, “inactive”.
Turning to `CCCCCCCCCCCc1ccccc1`, the Potency entry is “inactive”.
Same read-out and setting: to `Nc1ccc(S(=O)(=O)Nc2ccccc2)cc1` belongs “inactive”; to `C=CC(=O)OCCOc1ccccc1`, “inactive”; to `C/C=C/C=C/CO`, “inactive”.
With `CCCCCCCCCCCCCCOS(=O)(=O)O`, the Potency was 21.9 µM (active).
The same measure, in the same setting: under `O=S(=O)(Oc1ccc(Cl)cc1)c1ccccc1` stands “inactive”; under `CCCCO`, “inactive”.
Same read-out and setting: under `CC(=O)[O][Al]` stands “inactive”.
Turning to `CC(=O)c1ccc2c(c1)N(CCCN1CCC(CCO)CC1)c1ccccc1S2`, the Potency is 10.7 µM (active).
Still for that read-out and setting: to `CN1CCN(C(c2ccccc2)c2ccccc2)CC1` belongs “inactive”; to `OC(C#CCN1CCCC1)(c1ccccc1)c1ccccc1`, “inactive”; to `CNCCCCOc1ccccc1Cc1ccccc1`, “inactive”.
Still for that read-out and setting: under `Cc1cccc(Nc2ccccc2)c1` stands “inactive”; under `Cc1ccc(C(=O)Oc2ccc(C(O)CNC(C)(C)C)cc2OC(=O)c2ccc(C)cc2)cc1` (stereo not given), 19 µM (active).
With `CC(C)C[C@H]1C(=O)N2CCC[C@H]2[C@]2(O)O[C@](NC(=O)[C@@H]3C=C4c5cccc6[nH]c(Br)c(c56)C[C@H]4N(C)C3)(C(C)C)C(=O)N12`, the Potency result was “inactive”.
Same read-out and setting: to `Nc1cc(C(=O)O)c(O)c(S(=O)(=O)O)c1` belongs “inactive”; to `CC(=O)OC[C@H]1O[C@@H](n2ncc(=O)[nH]c2=O)[C@H](OC(C)=O)[C@@H]1OC(C)=O`, “inactive”.
Turning to `Cc1[nH]c(C)c(Cl)c(=O)c1Cl`, the activity change, negative = cytotoxicity is 7.97% [at 15.8 µM].
As to `CN1C[C@H]2c3ccccc3Oc3ccc(Cl)cc3[C@@H]2C1`, the Potency result is “inactive”.
For `CCCCC(CC)CN1C(=O)C2C3C=CC(C3)C2C1=O` (stereo not given), the Potency result is “inactive”.
For the compound `O=C1OC(=O)C2C3C=CC(C3)C12` (stereo not given), the Potency result is “inactive”.
The same measure, in the same setting: to `CC(=O)NO` belongs “inactive”; to `O=CC1CC=CCC1` (stereo not given), “inactive”.
The same measure, in the same setting: to `CN(Cc1ccc(C(C)(C)C)cc1)Cc1cccc2ccccc12` belongs 10.7 µM (active); to `CC(C)Cc1ccc(C(C)C(=O)OCc2ccccn2)cc1` (stereo not given), “inactive”; to `CCCCC/C=C\C/C=C\CCCCCCCC(=O)NC(C)c1ccccc1` (stereo not given), “inactive”.
With `O=[N+]([O-])c1ccc2[nH]ncc2c1`, the Potency result is “inactive”.
For `NCC(=O)CCC(=O)O`, the Potency result is “inactive”.

A further test in a line: qHTS assay to identify small molecule antagonists of the retinoid acid receptor (RAR) signaling pathway - cell viability counter screen (AID 1159551). Further: nearly all actives have a fitted effect of over 35% in size. The following applies: C3RL4 cells viability, ATP luminescence (CellTiter-Glo), 6 h; series mostly up to 92.4 µM. A digest of the protocol:
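Luminescent ATP quantitation (CellTiter-Glo) gave cell viability in C3RL4 cells exposed to test chemicals for 6 h at 37 C alongside 1 uM final retinol.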
With `CN(C)C(=O)NC1(c2ccccc2)CCN(CC[C@@]2(c3ccc(F)c(F)c3)CN(C(=O)c3ccccc3)CCO2)CC1`, the Potency entry is “inactive”.
As for `CC/C=C\CCOC(=O)CC`, the Potency entry is “inactive”.
`Cn1c(=O)cc(Oc2ccc(F)cc2F)c2cnc(NCC(C)(C)O)nc21`: the Potency result was “inactive”.
With `C/C=C/C=C/CO`, the Potency result was “inactive”.
With `CCCCCCCCCCCCCCOS(=O)(=O)O`, the Potency result is “inactive”.
On the same count and under the same terms, under `O=S(=O)(Oc1ccc(Cl)cc1)c1ccccc1` stands “inactive”.
Still for that read-out and setting: under `CCCCO` stands “inactive”.
On to `CC(=O)c1ccc2c(c1)N(CCCN1CCC(CCO)CC1)c1ccccc1S2`, for which the Potency result was “inactive”.
As for `CN1CCN(C(c2ccccc2)c2ccccc2)CC1`, the Potency entry was “inactive”.
Same read-out and setting: to `CNCCCCOc1ccccc1Cc1ccccc1` belongs “inactive”; to `Cc1cccc(Nc2ccccc2)c1`, “inactive”.
The same measure, in the same setting: under `CCCCC(CC)CN1C(=O)C2C3C=CC(C3)C2C1=O` (stereo not given) stands “inactive”; under `CC(C)Cc1ccc(C(C)C(=O)OCc2ccccn2)cc1` (stereo not given), “inactive”.
Take `NCC(=O)CCC(=O)O`: the Potency entry is “inactive”.

The next test in a line: qHTS assay to identify small molecule antagonists of the retinoic acid receptor (RAR) signaling pathway (AID 1159552; further: nearly all actives have a fitted effect of over 50% in size). The following applies: C3RL4 RARE luciferase reporter, retinol-stimulated, 6 h; series mostly up to 92.4 µM. A digest of the protocol: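 Readout: luciferase luminescence, 30 min post-reagent at RT. Setup: C3RL4 RARE reporter cells, compounds plus retinol 1 uM final, 6 hr incubation at 37 C and 5% CO2.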
Take `CCOc1ccc(O)cc1`: the Potency result is “inactive”.
Turning to `CCOc1ccc(N=Nc2ccc(/C=C/c3ccc(N=Nc4ccc(OCC)cc4)cc3S(=O)(=O)O)c(S(=O)(=O)O)c2)cc1`, the Potency entry was “inactive”.
On to `CCCCCCCCCCCc1ccccc1`, for which the Potency result is “inactive”.
`Nc1ccc(S(=O)(=O)Nc2ccccc2)cc1`: the Potency result is “inactive”.
Same read-out and setting: under `OC(C#CCN1CCCC1)(c1ccccc1)c1ccccc1` stands “inactive”; under `Nc1cc(C(=O)O)c(O)c(S(=O)(=O)O)c1`, “inactive”; under `CC(=O)OC[C@H]1O[C@@H](n2ncc(=O)[nH]c2=O)[C@H](OC(C)=O)[C@@H]1OC(C)=O`, “inactive”.
Take `Cc1[nH]c(C)c(Cl)c(=O)c1Cl`: the activity, negative = inhibition is 3.44% [at 19 µM].
Turning to `CN1C[C@H]2c3ccccc3Oc3ccc(Cl)cc3[C@@H]2C1`, the Potency result was “inactive”.
Take `O=CC1CC=CCC1` (stereo not given): the Potency entry was “inactive”.
Turning to `O=[N+]([O-])c1ccc2[nH]ncc2c1`, the Potency result was “inactive”.

A short description of another test: qHTS assay to identify small molecule agonists of the retinoic acid receptor (RAR) signaling pathway (AID 1159553). Conditions: C3RL4 RARE luciferase reporter, agonist, 6 h; series mostly up to 73.3 µM. The essentials: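 Luminescence from a RARE-driven luciferase reporter in C3RL4 cells served as the read-out, measured after 30 min with detection reagent at room temperature. Compounds in DMSO were applied for 6 hr at 37 C following overnight seeding.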
In the case of `O=C(O)C1(C(=O)O)CCC1.[NH2-].[NH2-].[Pt+2]`, the Potency result is “inactive”.
Same read-out and setting: to `C=C(C)C(=O)OCCO` belongs “inactive”; to `CCOc1ccc(N=Nc2ccc(/C=C/c3ccc(N=Nc4ccc(OCC)cc4)cc3S(=O)(=O)O)c(S(=O)(=O)O)c2)cc1`, “inactive”; to `CCCCCCCCCCCc1ccccc1`, “inactive”.
On the same count and under the same terms, under `Nc1ccc(S(=O)(=O)Nc2ccccc2)cc1` stands “inactive”; under `C=CC(=O)OCCOc1ccccc1`, “inactive”; under `CC(=O)[O][Al]`, “inactive”.
The same measure, in the same setting: to `OC(C#CCN1CCCC1)(c1ccccc1)c1ccccc1` belongs “inactive”.
On to `Cc1ccc(C(=O)Oc2ccc(C(O)CNC(C)(C)C)cc2OC(=O)c2ccc(C)cc2)cc1` (stereo not given), for which the Potency result is “inactive”.
For the compound `CC(C)C[C@H]1C(=O)N2CCC[C@H]2[C@]2(O)O[C@](NC(=O)[C@@H]3C=C4c5cccc6[nH]c(Br)c(c56)C[C@H]4N(C)C3)(C(C)C)C(=O)N12`, the Potency entry is “inactive”.
As for `Nc1cc(C(=O)O)c(O)c(S(=O)(=O)O)c1`, the Potency result is “inactive”.
Still for that read-out and setting: to `CC(=O)OC[C@H]1O[C@@H](n2ncc(=O)[nH]c2=O)[C@H](OC(C)=O)[C@@H]1OC(C)=O` belongs “inactive”; to `Cc1[nH]c(C)c(Cl)c(=O)c1Cl`, “inactive”.
On the same count and under the same terms, to `CN1C[C@H]2c3ccccc3Oc3ccc(Cl)cc3[C@@H]2C1` belongs “inactive”; to `O=C1OC(=O)C2C3C=CC(C3)C12` (stereo not given), “inactive”.
On the same count and under the same terms, to `CC(=O)NO` belongs “inactive”.
Take `O=CC1CC=CCC1` (stereo not given): the Potency result was “inactive”.
Still for that read-out and setting: under `CN(Cc1ccc(C(C)(C)C)cc1)Cc1cccc2ccccc12` stands “inactive”.
Same read-out and setting: to `CCCCC/C=C\C/C=C\CCCCCCCC(=O)NC(C)c1ccccc1` (stereo not given) belongs “inactive”.
Take `O=[N+]([O-])c1ccc2[nH]ncc2c1`: the Potency entry is “inactive”.
